Most compounds without a hit are left out; they make up all but 0.44% or so of the library.
USP2a inh: USP2a (human) protease inhibition | O75604 | Potency, µM (highest dose often 38.3 µM), actives largely listed as inhibitors | 330,000 compounds, 0.01% hits | USP2 core, Ub-CHOP2 coupled fluorogenic reporter, 485/531
Target sequence (O75604 whole entry, looked up): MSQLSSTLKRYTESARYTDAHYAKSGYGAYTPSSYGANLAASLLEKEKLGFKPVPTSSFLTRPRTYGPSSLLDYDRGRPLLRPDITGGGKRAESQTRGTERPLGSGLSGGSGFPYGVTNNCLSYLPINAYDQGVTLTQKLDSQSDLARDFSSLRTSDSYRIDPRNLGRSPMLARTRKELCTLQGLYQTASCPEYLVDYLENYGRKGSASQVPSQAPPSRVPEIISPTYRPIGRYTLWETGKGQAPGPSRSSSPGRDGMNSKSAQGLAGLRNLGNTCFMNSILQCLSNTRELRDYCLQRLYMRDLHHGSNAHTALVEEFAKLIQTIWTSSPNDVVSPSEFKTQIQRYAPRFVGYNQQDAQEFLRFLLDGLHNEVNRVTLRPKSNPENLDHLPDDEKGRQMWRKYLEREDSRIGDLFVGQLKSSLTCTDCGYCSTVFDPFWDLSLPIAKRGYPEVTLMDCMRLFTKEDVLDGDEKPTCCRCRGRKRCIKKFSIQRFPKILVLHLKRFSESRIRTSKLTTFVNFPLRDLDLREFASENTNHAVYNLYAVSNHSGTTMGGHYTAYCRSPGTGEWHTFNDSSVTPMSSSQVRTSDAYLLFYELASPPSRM
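Cell-free coupled assay: 10nM USP2 core preincubated 30min RT with compound in Tris-HCl pH 8.0/CaCl2/CHAPS buffer, then 25nM Ub-CHOP2 and 25nM reporter substrate; fluorescence (Ex 485/Em 531) read after 60min RT, normalized to NEM inhibition, concentration-response curves fitted.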
EPAC2 antagonist: EPAC2 (human) antagonism; Q8WZA2; EPAC2 GEF exchange of Rap1B-BODIPY-GDP, fluorescence; Potency, µM (doses to about 114 µM), actives largely listed as inhibitors; 360,000 compounds, 0.18% hits; AID 720708; further: nearly all actives have a fitted effect of over 45% in size
EPAC1 antag: blocks human EPAC1 exchange factor; O95398; EPAC1 GEF assay, Rap1b-BODIPY-GDP exchange fluorescence; 360,000 compounds, 0.14% hits; Potency, µM (titrated, usually from 115 µM), actives largely listed as inhibitors; further: nearly all actives have a fitted effect of over 50% in size
EPAC2 ag: agonists of human EPAC2 (RAPGEF4). Q8WZA2. Potency, µM (titrated, usually from 154 µM), usual class: activators. EPAC2 activation, biochemical qHTS; response scale: 100% = 6.5 mM cAMP response. 360,000 compounds, 0.079% hits. AID 720711; further: nearly all actives have a fitted effect of over 50% in size
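Readout is BODIPY fluorescence (480 nm excitation, 540 nm emission), which falls as labeled GDP is exchanged off Rap1B. EPAC2 at 100 nM acted on 250 nM RAP1B-BODIPY-GDP with 50 uM GDP present.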
EPAC1 agonist: activates human EPAC1 exchange factor. O95398. EPAC1 agonist qHTS, biochemical assay; response scale: 100% = response to 6.5 mM cAMP. Potency, µM (top dose mostly 154 µM), actives largely listed as activators. 360,000 compounds, 0.073% hits. AID 720707; further: nearly all actives have a fitted effect of over 60% in size
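Normalized to 6.5 mM cAMP, activity reflects EPAC1-catalysed release of BODIPY-GDP from Rap1B, followed kinetically over 30 min at 480 nm excitation, 540 nm emission. Reaction contained 100 nM EPAC1, 250 nM Rap1B-BODIPY-GDP, 50 uM GDP.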
USP1 inh: USP1/UAF1 (human) deubiquitinase inhibition; recombinant USP1/UAF1, Ub-Rhodamine cleavage fluorescence; 390,000 compounds, 0.23% hits; Potency, µM (series often up to 57.1 µM), usual class: inhibitors; O94782; AID 743255; further: nearly all actives have a fitted effect of over 60% in size
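USP1/UAF1 complex (1 nM) preincubated 15 min at room temperature with compound, then Ub-Rho substrate (150 nM final) added. Kinetic fluorescence at 480/540 nm over 6 reads at 60 s intervals; 50 mM HEPES pH 7.8, 0.5 mM EDTA, 0.1 mg/ml BSA, 1 mM TCEP, 0.01% Tween-20.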
Each line names hits and unclear results; the compound was inactive in the other large screens. The call rests on the fitted dose curve; in most records, active means well fitted curve in the direction sought with a large enough effect; inconclusive means small, poorly fitted or top-dose-only effect, or another doubt; inactive means no such curve, though single readings can be large; an effect the other way counts as inactive or inconclusive.

O=C(Nc1ccc2nc(SCC(=O)N3CCCC3)sc2c1)c1cccc(Br)c1	none (no result: USP2a inh, EPAC2 antagonist, EPAC1 antag, EPAC2 ag, EPAC1 agonist)
O=C(NCC(c1ccco1)N1CCCCC1)c1cccc(NS(=O)(=O)c2ccc(Br)cc2)c1 (stereo not given)	EPAC1 antag inconclusive, EPAC1 agonist 126µM
CCCN1CCCc2cc(CN)ccc21	USP1 inh 15.8µM
COC(=O)CCC(=O)OC1(C)C(=O)C2=CN(CCCOC(C)C)C(c3ccc(OC)cc3)=CC2=C(Br)C1=O (stereo not given)	USP1 inh 28µM
O=C1c2ccccc2C(=O)C12OC2c1cccc2ccccc12 (stereo not given)	EPAC2 antagonist inconclusive, EPAC1 antag inconclusive, USP1 inh 14µM
Cc1ccc(C(=O)N2CCN(c3ccccc3)CC2)cc1S(=O)(=O)N1CCOCC1	EPAC1 antag 56µM
COc1ccc(NC(=O)C(C)n2nc(-c3cc(C)ccc3C)c3c(c2=O)CCCC3)cc1 (stereo not given)	none (no result: USP2a inh, EPAC2 antagonist, EPAC1 antag, EPAC2 ag, EPAC1 agonist)
Cc1ccc(S(=O)(=O)Nc2cc(Cl)c3oc4c(c3c2)C(=O)CC(C)(C)C4)cc1	none (no result: USP2a inh, EPAC2 antagonist, EPAC1 antag, EPAC2 ag, EPAC1 agonist)
O=C(NCc1ccccn1)c1nn(-c2ccccc2F)nc1CO	none (no result: USP2a inh, EPAC2 antagonist, EPAC1 antag, EPAC2 ag, EPAC1 agonist)
COc1ccccc1NC(=O)CSC1=Nc2ccccc2C2=NC(Cc3ccccc3)C(=O)N12 (stereo not given)	none (no result: USP2a inh, EPAC2 antagonist, EPAC1 antag, EPAC2 ag, EPAC1 agonist)
CCCc1nc2c(=O)n(C)c(=O)nc-2n(C)n1	EPAC2 antagonist inconclusive, EPAC1 antag inconclusive, USP1 inh 0.1µM
COc1cccc(OC)c1-c1nn2c(-c3cc(-c4ccccc4)n[nH]3)nnc2s1	USP2a inh inconclusive, EPAC2 antagonist 11.2µM, EPAC1 antag 39.8µM, EPAC2 ag inconclusive, EPAC1 agonist inconclusive, USP1 inh inconclusive
N#CC(C(=O)NCCc1ccccc1)c1nc2ccccc2nc1N1CCOCC1 (stereo not given)	USP2a inh inconclusive, EPAC2 antagonist inconclusive
C/C(=C\C(=O)c1ccccc1)Nc1ccc(O)cc1	EPAC1 antag 70.8µM
CC(=O)Nc1ccc(S(=O)(=O)/N=C2\C(=O)c3ccccc3C([O-])=C2n2cc[n+](-c3ccccn3)c2)cc1	USP1 inh 25µM
CCOc1nc(NC(=O)NS(=O)(=O)Oc2ccccc2)nc(-c2ccccc2)n1	none (no result: USP2a inh, EPAC2 antagonist, EPAC1 antag, EPAC2 ag, EPAC1 agonist)
CCN(CC)c1ccc2c(c1)oc(=O)c1c(Cl)cc(=O)oc12	EPAC2 ag 89µM
CCCCn1c(=O)n(-c2ccc(Br)cc2F)c(=O)c2c3c(sc21)CN(C(C)=O)CC3	none (no result: USP2a inh, EPAC2 antagonist, EPAC1 antag, EPAC2 ag, EPAC1 agonist)
C/C(=C\C(=O)c1cccnc1)Nc1ccc(O)cc1	none
Cc1nc2scc(C)n2c(=O)c1S(=O)(=O)Nc1cccc(C(F)(F)F)c1	none (no result: USP2a inh, EPAC2 antagonist, EPAC1 antag, EPAC2 ag, EPAC1 agonist)
Nc1c(-c2nc(-c3ccc4c(c3)OCO4)cs2)c2ccccn2c1C(=O)c1ccccc1	none (no result: USP2a inh, EPAC2 antagonist, EPAC1 antag, EPAC2 ag, EPAC1 agonist)
Cc1ccc(S(=O)(=O)c2nc(-c3ccco3)oc2SC(C)C)cc1	EPAC2 antagonist 56.2µM, USP1 inh inconclusive
COc1cc(/C=C/C(=O)O)ccc1OS(=O)(=O)c1c(C)c(C)cc(C)c1C	none
Cc1ccc(N2C(=O)c3cccc4c(N)ccc(c34)C2=O)c2cccnc12	USP2a inh inconclusive, EPAC2 ag 100µM, EPAC1 agonist inconclusive, USP1 inh 25.1µM
CCCCc1ccc(C(=O)N/C(=C\c2ccc(C)cc2)C(=O)NC2CCCCC2)cc1	none (no result: USP2a inh, EPAC2 antagonist, EPAC1 antag, EPAC2 ag, EPAC1 agonist)
COc1ccc(NC(=O)c2ccc(NC(=O)CCS(=O)(=O)c3cccs3)cc2)cc1Cl	none (no result: USP2a inh, EPAC2 antagonist, EPAC1 antag, EPAC2 ag, EPAC1 agonist)
COc1ccc(Nc2c(-c3ccc(C)o3)nc3cc(C)ccn23)cc1	none (no result: USP2a inh, EPAC2 antagonist, EPAC1 antag, EPAC2 ag, EPAC1 agonist)
CC(=Cc1ccccc1)C=C1SC(=S)N(CCCC(=O)Nc2ccc(C(=O)O)cc2)C1=O	EPAC1 antag inconclusive, EPAC1 agonist inconclusive (no result: USP2a inh, USP1 inh)
COc1ccccc1/C=C1\SC(=S)N(CCC(=O)Nc2ccc(C(=O)O)c(O)c2)C1=O	EPAC1 antag 50µM
N#Cc1ccc(/C=C\c2nccc3c2[nH]c2ccccc23)cc1	EPAC2 antagonist inconclusive, EPAC1 agonist inconclusive, USP1 inh 22µM
Clc1ccccc1C1CC(c2ccccc2)=Nc2ccccc2N1 (stereo not given)	USP1 inh 50µM

Source: PubChem
